Results: PubChem BioAssay (NCI)
About 83,000 compounds went through this panel and 20% of them were active in at least one assay; those are over-represented in the sample as a whole.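 Cell lines were cultured in 96-well plates, exposed to a single compound concentration, and assessed for percent growth 48 hours later.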 Unmarked numbers belong to inactive results. The source made the active and inactive calls. Rule for the calls: active = growth percent below 10; inactive = the rest.

system: ACHN renal; test: NCI-60 one-dose screen, 48 h (100 = growth as untreated, 0 = no growth, -100 = all killed); conditions: 10 µM unless noted

| Structure (SMILES) | growth |
| --- | --- |
| CCC(c1ccccc1)C(CC)c1ccc(O)c(O)c1 (stereo unspecified) | 95.9% |
| CN1CCN(c2ccc3nc(-c4ccc5nc(-c6ccc(OCCC(C)(C)C)cc6)[nH]c5c4)[nH]c3c2)CC1 | 64.4% |
| NC(N)=Nc1ccc(S(=O)(=O)O)cc1 | 93% |
| O=C(/C=C/c1cc2ccccc2[nH]c1=O)/C=C/c1cc2ccccc2[nH]c1=O | -11.2% (active) |
| Nc1ccc(Nc2nccc(-c3ccc4ccccc4c3)n2)cc1 | 45.6% |
| C=C1CCC2C3(C)COC(c4ccc(OC)cc4Br)OC3CCC2(C)C1/C=C/C1=CCOC1=O (stereo unspecified) | 81.1% |
| CCC(=O)Oc1ccc(/C(=C(\C)c2ccccc2)c2ccc(OCCN(CC)CC)cc2)cc1 | 94.8% |
| CC(=O)/C(=C/c1cccc(Cl)c1)C(=O)c1ccccc1 | 88.6% |
| NS(=O)(=O)c1ccc(-n2ncc3c(=O)[nH]c(CN4CCN(c5cc6c(cc5F)c(=O)c(C(=O)O)cn6C5CC5)CC4)nc32)cc1 | 94% |
| COc1ccc(-c2nn(-c3ccccc3)cc2/C=C2\SC(=O)NC2=O)cc1 | 96% |
| O=C(COc1cccc(/C=C2/Oc3ccccc3C2=O)c1)Nc1nccs1 | 112% |
| CN1CCN(Cc2ccc(NC(=O)c3[nH]ncc3Nc3ncnc4sccc34)cc2)CC1 | 1.08% (active) |
| CC1=N/C(=C\c2cccc(Br)c2)C(=O)O1 | 109% |
| COc1cc(C(=O)/C=C/c2c(C)n([O-])c3ccc(C)cc3[n+]2=O)cc(OC)c1OC | -40.9% (active) |
| CCN(CC)CC#CCOC(=O)[C@]1(C)CCC[C@@]2(C)[C@H]1CC(C=O)=C1C=C(C(C)C)CC[C@@H]12 | 86.9% |
| C=C1CCC2C3(C)COC(c4ccccc4Br)OC3CCC2(C)C1C/C=C1/C(=O)OCC1OC(C)=O (stereo unspecified) | -80.2% (active) |
| CCOC(=O)C(=Cc1ccccc1F)C(=O)OCC | 92.7% |
| Cn1c2ccccc2c2c3c(c4c5ccccc5n(CCCCCC#N)c4c21)C(=O)N(O)C3=O | -0.622% (active) |
| CC(=O)C1=C(O)C=C2Oc3c(C(=O)/C=C/c4c(Cl)cccc4Cl)c(O)c(C)c(O)c3[C@]2(C)C1=O | -15.3% (active) |

| Structure (SMILES) | growth |
| --- | --- |
| Oc1ccc(Nc2nccc(-c3ccc4ccccc4c3)n2)cc1 | 42.8% |
| COc1ccc(C(=O)/C=C/c2cc3ccccc3[nH]c2=O)cc1 | 57.9% |
| C[C@@]1(N2C(=O)OC[C@@H]2c2ccccc2)C(=O)N([C@H](CC(=O)N2CCC(N3CCCCC3)CC2)C(=O)NCc2cccc(C(F)(F)F)c2)[C@@H]1/C=C/c1ccccc1 | 75.2% |
| CCOC(=O)c1cnc2ccc(Br)cc2c1Nc1cccc(S(=O)(=O)NC)c1 | 98.3% |
| CCN1CCN(Cc2ccc(NC(=O)Nc3nc4ccc(Oc5ccnc(C(=O)NC)c5)cc4s3)cc2C(F)(F)F)CC1 | -84.5% (active) |
| O=c1c2c3c(sc2n2c(CCl)nnc2n1Cc1ccccc1)CCCC3 | -100% (active) |
| COC(=O)[C@H](C(C)C)n1c(=O)c2cc(OC)c(OC)cc2c2cnc3[nH]ccc3c21 | 34% |
| CC(=O)Oc1ccc(Nc2c3ccccc3nc3ccccc23)cc1 | -31.7% (active) |
| COc1cc(NCCCCN=C(N)NC(N)=NC(C)C)c2ncccc2c1 | 108% |
| CCN(CC)C12CCCCC1(C)C(C#N)(C#N)C(C#N)=C(N)O2 (stereo unspecified) | 106% |
| O=C(CNC1C2CC3CC(C2)CC1C3)Sc1nnc2sc3ccccc3n12 (stereo unspecified) | 100% |
| COc1ccc(-c2c3c(nc4n[nH]c(-c5ccc(Cl)cc5)c24)-c2ccccc2C(=O)C3=O)cc1 | 10.7% |
| O=C(/C=C\c1ccc2ccccc2n1)c1cc(Cl)ccc1O | 89.5% |
| O=C1c2cc3c(cc2-c2c1c1cc(Cl)c(Cl)cc1c(=O)n2CCCn1ccnc1)OCO3 | -6.04% (active) |
| CC1(C)CC(=O)C(c2c(-c3ccccc3)[nH]c3[nH]c(=S)[nH]c(=O)c23)=C(O)C1 | 97.3% |
| O=C(/C=C/c1cccc(Br)c1)c1ccccc1 | 95.7% |
| O=C(CO[N+](=O)[O-])Nc1ccc(C(=O)/C=C/c2ccc(Cl)cc2)cc1 | 62.3% |
| CN(C)c1ccc(/C=C\C2=[N+](C)c3ccccc3C2(C)C)cc1 | 4.49% (active) |
| COc1ccc(CCN2CC=Cn3c2nc2ccccc2c3=O)cc1 | 26.7% |

system: CAKI-1 renal; test: as above; conditions: 10 µM unless noted

| Structure (SMILES) | growth |
| --- | --- |
| CCC(c1ccccc1)C(CC)c1ccc(O)c(O)c1 (stereo unspecified) | 101% |
| CN1CCN(c2ccc3nc(-c4ccc5nc(-c6ccc(OCCC(C)(C)C)cc6)[nH]c5c4)[nH]c3c2)CC1 | 65.4% |
| NC(N)=Nc1ccc(S(=O)(=O)O)cc1 | 115% |
| O=C(/C=C/c1cc2ccccc2[nH]c1=O)/C=C/c1cc2ccccc2[nH]c1=O | 31.9% |
| Nc1ccc(Nc2nccc(-c3ccc4ccccc4c3)n2)cc1 | 32% |
| C=C1CCC2C3(C)COC(c4ccc(OC)cc4Br)OC3CCC2(C)C1/C=C/C1=CCOC1=O (stereo unspecified) | 74.3% |
| CCC(=O)Oc1ccc(/C(=C(\C)c2ccccc2)c2ccc(OCCN(CC)CC)cc2)cc1 | 100% |
| CC(=O)/C(=C/c1cccc(Cl)c1)C(=O)c1ccccc1 | 95.3% |
| NS(=O)(=O)c1ccc(-n2ncc3c(=O)[nH]c(CN4CCN(c5cc6c(cc5F)c(=O)c(C(=O)O)cn6C5CC5)CC4)nc32)cc1 | 89.2% |
| COc1ccc(-c2nn(-c3ccccc3)cc2/C=C2\SC(=O)NC2=O)cc1 | 83.2% |
| O=C(COc1cccc(/C=C2/Oc3ccccc3C2=O)c1)Nc1nccs1 | 37% |
| CN1CCN(Cc2ccc(NC(=O)c3[nH]ncc3Nc3ncnc4sccc34)cc2)CC1 | 6.37% (active) |
| CC1=N/C(=C\c2cccc(Br)c2)C(=O)O1 | 100% |
| COc1cc(C(=O)/C=C/c2c(C)n([O-])c3ccc(C)cc3[n+]2=O)cc(OC)c1OC | 6.71% (active) |
| CCN(CC)CC#CCOC(=O)[C@]1(C)CCC[C@@]2(C)[C@H]1CC(C=O)=C1C=C(C(C)C)CC[C@@H]12 | 101% |
| C=C1CCC2C3(C)COC(c4ccccc4Br)OC3CCC2(C)C1C/C=C1/C(=O)OCC1OC(C)=O (stereo unspecified) | -32.4% (active) |
| CCOC(=O)C(=Cc1ccccc1F)C(=O)OCC | 96.5% |
| Cn1c2ccccc2c2c3c(c4c5ccccc5n(CCCCCC#N)c4c21)C(=O)N(O)C3=O | -32.3% (active) |
| CC(=O)C1=C(O)C=C2Oc3c(C(=O)/C=C/c4c(Cl)cccc4Cl)c(O)c(C)c(O)c3[C@]2(C)C1=O | 6.78% (active) |

| Structure (SMILES) | growth |
| --- | --- |
| Oc1ccc(Nc2nccc(-c3ccc4ccccc4c3)n2)cc1 | 27.2% |
| COc1ccc(C(=O)/C=C/c2cc3ccccc3[nH]c2=O)cc1 | 42.8% |
| C[C@@]1(N2C(=O)OC[C@@H]2c2ccccc2)C(=O)N([C@H](CC(=O)N2CCC(N3CCCCC3)CC2)C(=O)NCc2cccc(C(F)(F)F)c2)[C@@H]1/C=C/c1ccccc1 | 82.8% |
| CCOC(=O)c1cnc2ccc(Br)cc2c1Nc1cccc(S(=O)(=O)NC)c1 | 87.4% |
| CCN1CCN(Cc2ccc(NC(=O)Nc3nc4ccc(Oc5ccnc(C(=O)NC)c5)cc4s3)cc2C(F)(F)F)CC1 | -44.2% (active) |
| O=c1c2c3c(sc2n2c(CCl)nnc2n1Cc1ccccc1)CCCC3 | -100% (active) |
| COC(=O)[C@H](C(C)C)n1c(=O)c2cc(OC)c(OC)cc2c2cnc3[nH]ccc3c21 | 30.5% |
| CC(=O)Oc1ccc(Nc2c3ccccc3nc3ccccc23)cc1 | -32% (active) |
| COc1cc(NCCCCN=C(N)NC(N)=NC(C)C)c2ncccc2c1 | 116% |
| CCN(CC)C12CCCCC1(C)C(C#N)(C#N)C(C#N)=C(N)O2 (stereo unspecified) | 91.8% |
| O=C(CNC1C2CC3CC(C2)CC1C3)Sc1nnc2sc3ccccc3n12 (stereo unspecified) | 76.4% |
| COc1ccc(-c2c3c(nc4n[nH]c(-c5ccc(Cl)cc5)c24)-c2ccccc2C(=O)C3=O)cc1 | 47.1% |
| O=C(/C=C\c1ccc2ccccc2n1)c1cc(Cl)ccc1O | 44.9% |
| O=C1c2cc3c(cc2-c2c1c1cc(Cl)c(Cl)cc1c(=O)n2CCCn1ccnc1)OCO3 | 11.9% |
| CC1(C)CC(=O)C(c2c(-c3ccccc3)[nH]c3[nH]c(=S)[nH]c(=O)c23)=C(O)C1 | 125% |
| O=C(/C=C/c1cccc(Br)c1)c1ccccc1 | 90.6% |
| O=C(CO[N+](=O)[O-])Nc1ccc(C(=O)/C=C/c2ccc(Cl)cc2)cc1 | 74.9% |
| CN(C)c1ccc(/C=C\C2=[N+](C)c3ccccc3C2(C)C)cc1 | 13.4% |
| COc1ccc(CCN2CC=Cn3c2nc2ccccc2c3=O)cc1 | 26.9% |
